# According to PubChem BioAssay AID540332 (The Scripps Research Institute Molecular Screening Center, 2011):
# A number with no mark means an inactive call. How the calls were made is not given here.
# System: Potassium Channel KATP
# Test: selectivity profile across receptors and CYP450s – biochemical, Ricerca HitProfilingScreen, CYP450, set 2, selectivity assay for S1P4 agonist project, profiling panel (AID 540332)
# Details: at 30 µM; active compounds read high
structure (smiles),measurement,value
COCCN=C1S/C(=C\c2cc(C)n(-c3ccc(F)cc3F)c2C)C(=O)N1C,inhibition,-5%
